Rows were chosen to be rich in hits. Some 19% of all compounds tested hit in one or more screens of this group.
IL1B secr inh: qHTS for Inhibitors of Inflammasome Signaling: IL-1-beta AlphaLISA Primary Screen; THP-1 LPS/ATP IL-1B secretion, AlphaLISA, 16 h; active compounds read low; activity change, % at 57.5 µM; 360,000 tested, 4.7% active; AID 743279, 2014; in the data active = activity change below about -50%; inconclusive = mostly about -30% to -49%
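Secreted IL-1B measured by AlphaLISA bead assay after 16 h compound exposure of THP-1 cells; compounds (final up to 57.5 uM) added 1 h before LPS (250 ng/mL) and ATP (1.25 mM) stimulation; lower signal means less secretion.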
TDP1 cell noCPT: qHTS for Inhibitors of human tyrosyl-DNA phosphodiesterase 1 (TDP1): qHTS in cells in absence of CPT; Potency, µM (highest dose often 46.2 µM), inactives show at the highest dose activity change, negative = growth inhibition, most hits filed as inhibitors; 420,000 tested, 15% active; AID 686978, 2013; DT40 Tdp1-/- hTDP1 cells, no CPT, ATP luminescence, 48 h; also: potency is read from the fitted curve at half-maximal effect; nearly all actives have a fitted effect of over 55% in size
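Growth of hTDP1-complemented DT40 Tdp1-knockout cells is measured by ATP luminescence after at least 48 hr compound exposure at 37 °C, with DMSO substituting for the 20 nM CPT used in the parallel screen.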
HT1080NT lethal: qHTS for induction of synthetic lethality in tumor cells producing 2HG: qHTS for the HT-1080-NT fibrosarcoma cell line. HT-1080-NT fibrosarcoma viability, CellTiter-Glo ATP luminescence, 48 h. Potency, µM (doses to about 46.1 µM), without a hit: at the top dose activity, negative = less viability, usual class: cytotoxic. 360,000 tested, 1.6% active. AID 686970, 2013;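 also: NT is the 2HG producing partner of a matched IDH1 knockdown line; potency is read from the fitted curve at half-maximal effect; 0% = DMSO-treated cells and -100% = media-only wells without cells; nearly all actives have a fitted effect of over 55% in size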
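Read-out is CellTiter-Glo luminescence after 10 minutes at room temperature, following 48 hours' compound treatment of HT-1080-NT cells (750 cells/well, RPMI, 5% FBS, 37 degrees C).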
HT1080 IDH1KD tx: qHTS for induction of synthetic lethality in tumor cells producing 2HG: qHTS for the HT-1080-IDH1KD cell line. AID 686971, 2013. 360,000 tested, 2% active. HT-1080 IDH1 knockdown viability, ATP luminescence, 48 h. Potency, µM (highest dose often 46.1 µM), for inactives: top-dose activity, negative = toxicity, hits mostly cytotoxic;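 also: potency is read from the fitted curve at half-maximal effect; 0% = DMSO wells and -100% = cell-free medium wells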
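Viability of IDH1-knockdown HT-1080 fibrosarcoma cells was assessed by CellTiter-Glo after 48 h at 37 °C with titrated compound; concentration-effect curves were classified by fit quality and response size.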
TDP1 cell CPT: qHTS for Inhibitors of human tyrosyl-DNA phosphodiesterase 1 (TDP1): qHTS in cells in presence of CPT; AID 686979, 2013; Potency, µM (top dose mostly 46.2 µM), without a hit: at the highest dose activity change, negative = growth inhibition, most hits filed as inhibitors; 420,000 tested, 12% active; chicken DT40 Tdp1-/-;hTDP1 cells + 20 nM CPT, ATP luminescence, 48 h; also: potency is read from the fitted curve at half-maximal effect; nearly all actives have a fitted effect of over 55% in size
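Chicken DT40 Tdp1-/- cells complemented with human TDP1, 400 cells/well, exposed to compounds plus 20 nM camptothecin for at least 48 h at 37 C; viability read as ATP content by CellTiter-Glo luminescence.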
ELG1 DNA repair: qHTS screen for small molecules that inhibit ELG1-dependent DNA repair in human embryonic kidney (HEK293T) cells expressing luciferase-tagged ELG1; HEK293T ELG1-luciferase reporter, luminescence, 16 h; DNA damage induced by 5-fluorouridine; 330,000 tested, 2.3% active; Potency, µM (top dose mostly 46.1 µM), without a hit: top-dose activity change, negative = inhibition, most hits filed as inhibitors; also: potency is read from the fitted curve at half-maximal effect; nearly all actives have a fitted effect of over 55% in size
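5-Fluorouridine DNA damage + compound/DMSO, 2,000 cells/well, 16 h, 37 °C/5% CO2. ONE-Glo, 30 min RT, luminescence. Readout = decrease in reporter signal.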
* hit, by the source's call; u = inconclusive; x = no result given; [ ] = dose if it differs, or a comment. Unless noted, calls follow the shape of the dose curve; as a rule, active = well fitted curve in the direction sought with a large enough effect; inconclusive = small, poorly fitted or top-dose-only effect, or another doubt; inactive = no such curve, though single readings can be large; an effect the other way counts as inactive or inconclusive. Unless noted, % is scaled to controls: 0 for no effect and ±100 for the full control effect.

SMILES	IL1B secr inh	TDP1 cell noCPT	HT1080NT lethal	HT1080 IDH1KD tx	TDP1 cell CPT	ELG1 DNA repair
C[C@H](CO)N1C[C@H](C)[C@@H](CN(C)Cc2ccc(Oc3ccccc3)cc2)Oc2cc(Br)ccc2S1(=O)=O	-2	12µM*	u	u	23µM*	x
CC1CCc2c(sc3nnn(Cc4cccc(C(=O)OC(C)C)c4)c(=O)c23)C1 (stereo unspecified)	x	-18%	x	x	-26%	x
COc1ccc(NC(=O)CC2C(=O)N(c3ccc(C)cc3)C(=O)N2Cc2cccnc2)cc1 (stereo unspecified)	x	u	x	x	-27%	x
Cc1cc(NC2CCCCC2)nc(N2CCOCC2)n1	-20	-9%	-2%	-4%	-16%	-6%
CC(=O)N1CCN(c2ccc(NCc3ccc(-c4ccc(Br)cc4)o3)cc2)CC1	x	x	x	x	x	-7%
O=C(NCCSCc1ccc(Cl)cc1)C1CCN(S(=O)(=O)Cc2ccccc2)CC1	x	-12%	x	x	-27%	x
Cc1sc2nc(COC(=O)c3ccc(O)cc3)[nH]c(=O)c2c1C	8	18µM*	4%	0%	u	0%
CC(C)C[C@@H](CN1CCCC1CN1C(=S)NC[C@@H]1Cc1ccc(O)cc1)N1C[C@H](Cc2ccc(O)cc2)N(CCc2ccccc2)C1=S (stereo partly specified)	0	7.3µM*	u	u	13µM*	x
Cc1c(CCC(=O)NCc2ccc(F)cc2)c(=O)oc2cc(O)ccc12	x	-20%	x	x	-5%	x
COc1ccc(Cl)cc1NC(=O)CSc1nnc(C2CC2)n1N	13	-3%	1%	-8%	-1%	1%
Cc1ccccc1NC(=O)CN1C(=O)C2(SCC(=O)N2c2ccc(F)cc2)c2ccccc21 (stereo unspecified)	x	-19%	x	x	-17%	x
COc1ccccc1N(CC(O)Cn1c(C)nc2ccccc21)S(=O)(=O)c1ccccc1 (stereo unspecified)	13	29µM*	4%	19%	u	-15%
COc1ccc(C2NC(=O)N(C)C3=C2C(=O)N(c2ccc(C)cc2)C3)cc1 (stereo unspecified)	x	0%	x	x	9%	x
CCn1c(C(=O)N2CCC(C(=O)N3CCN(c4cc(C)ccc4C)CC3)CC2)cc2sccc21	x	16µM*	x	x	23µM*	x
CC1CC(C)CN(C(=O)C(C)N2CCN(S(=O)(=O)c3cccs3)CC2)C1 (stereo unspecified)	2	-7%	0%	8%	-30%	-1%
Cc1ccc(CNC(=O)c2ccc3c(c2)NC(=O)C(N2CCOCC2)S3)cc1 (stereo unspecified)	-77*	u	-6%	-31%	u	1%
OC(Cc1cccc(Br)c1)c1ncc(-c2cccc(C(F)(F)F)c2)[nH]1 (stereo unspecified)	-8	16µM*	u	u	u	x
CN1CCN(C(=O)c2ccc3c(=O)n(Cc4ccc5c(c4)OCO5)c(=S)[nH]c3c2)CC1	x	13µM*	-12%	2%	22µM*	x
O=C1C2C(c3cccc(/C=C/c4ccccc4)c3)CC=CC2C(c2ccc3ccccc3c2)N1Cc1ccccc1 (stereo unspecified)	15	16µM*	5%	11%	u	13%
CC(C)(O)c1[nH]c2ccc(C#N)cc2c1C(C)(C)O	31	-22%	-6%	3%	6%	-19%
Cc1nc(N2CCN(c3ccccn3)CC2)c2c(C)c(C(=O)Nc3ccc(F)cc3F)sc2n1	-21	13µM*	5%	2%	16µM*	12µM*
O=C(c1ccc([N+](=O)[O-])s1)N1CCN(c2ncccn2)CC1	15	u	0%	0%	21µM*	x
c1ccc2c(-c3cncc4ccccc34)cncc2c1	-2	u	u	u	u	x
Cc1ccc(-c2nc(CS(=O)(=O)CC(=O)NC3CCCCCC3)c(C)o2)cc1	u	u	7%	15%	-4%	u
CCCCOc1ccc(C(=O)Nc2ccc(CN3CCOCC3)cc2)cc1	-62*	u	3%	1%	13µM*	-19%
SMILES	IL1B secr inh	TDP1 cell noCPT	HT1080NT lethal	HT1080 IDH1KD tx	TDP1 cell CPT	ELG1 DNA repair
COCCNc1nc(N)c([N+](=O)[O-])c(Nc2ccc(F)cc2)n1	29	0%	u	15µM*	7%	15%
Cc1ccc2[nH]nc(C(=O)N3CCCC(C(=O)c4ccc(Cl)cc4)C3)c2c1 (stereo unspecified)	-16	16µM*	-9%	-18%	u	u
CC(NC(=O)C(=O)Nc1c2c(nn1-c1ccccc1)CSC2)c1ccccc1 (stereo unspecified)	x	21µM*	x	x	15µM*	x
Clc1cccc(Cl)c1CSc1nnc(CN2CCOCC2)n1-c1ccccc1	-1	u	-9%	-8%	16µM*	-5%
Cn1c2ccccc2c2c(C(=O)NCCCN3CCCC3=O)cn(C3CCCCC3)c(=O)c21	-7	u	-4%	-1%	-27%	-16%
COc1ccccc1N=NNc1ccc(S(=O)(=O)NC(C)=O)cc1	48	u	u	9%	u	x
CCc1nc2c(OCCn3cccc3)cccn2c1N(C)C(=O)c1ccc(OC)cc1	-4	-5%	7%	14%	6%	x
Cc1noc(-c2ccc(-c3noc(-c4ccc([N+](=O)[O-])c(C)c4)n3)cc2)n1	x	-2%	x	x	-5%	x
CC1(C(=O)NS(=O)(=O)C2CC2)CCCN(C(=O)/C=C/c2ccccc2)C1 (stereo unspecified)	23	15µM*	13%	20%	u	x
Cc1c(N2CCCCC2)[nH]c2ccccc12	-3	10µM*	-1%	4%	u	x
Cc1ccc(C(=O)OCC(=O)NCc2ccco2)cc1C	26	1%	12%	0%	-18%	u
COc1c(C)cc(C(=O)C2CCCN(C(=O)c3ccc4[nH]ccc4c3)C2)cc1C (stereo unspecified)	-12	u	-24%	-2%	u	u
COc1ccc(C(=O)Cc2ccc(OC)c(OC)c2)cc1	0	-21%	-3%	-4%	-28%	u

Bioassay records: PubChem BioAssay, National Center for Advancing Translational Sciences (NCATS)
